# A selection: hits, their analogues and other compounds. The true share with any hit is near 2.4%.
# WRN inhibitor = WRN helicase (human) inhibition | Q14191 | 360,000 tested, 0.46% active | Potency, µM (doses to about 114 µM), actives largely listed as inhibitors | WRN helicase unwinding, fluorescent forked duplex, kinetic; note: nearly all actives have a fitted effect of over 55% in size
#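 Kinetic red-fluorescence monitoring (525/598 nm) tracks WRN helicase activity after 100 nM fluorophore-quencher forked duplex and 2 mM ATP are added to 20 nM enzyme pretreated 15 min at room temperature with compound.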
# POLK inh = blocks human DNA polymerase kappa activity | purified Pol kappa, fluorescent DNA synthesis assay, 10 min | Potency, µM (highest dose often 107 µM), actives largely listed as inhibitors | 400,000 tested, 0.53% active | AID 588579
#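 Here, compound and 10 nM enzyme are combined for 15 min at room temperature; adding 50 nM substrate (final) starts DNA synthesis, tracked by fluorescence at 0 and 10 min against buffer-only wells.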
# POLI inh = blocks human DNA polymerase iota activity. Q9UNA4. Pol iota fluorescent replication assay, 10 min. Potency, µM (series often up to 115 µM), usual class: inhibitors. 390,000 tested, 1% active. AID 588590
#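 Pol iota at 10 nM preincubated 15 min with compounds at room temperature; reaction started with fluorescent substrate, 50 nM final. Fluorescence read kinetically at 0 and 10 min; buffer-only wells as negative control.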
# Pol eta inh = DNA polymerase eta (human) inhibition. 390,000 tested, 1.2% active. Q9Y253. recombinant Pol eta, fluorescent DNA replication assay. Potency, µM (series often up to 114 µM), hits mostly inhibitors
#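 Pol eta at 10 nM preincubated with compounds 15 min at room temperature; reaction started with fluorescent substrate (50 nM final) and read kinetically at 0 and 10 min.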
# Pol beta inh = blocks human DNA polymerase beta activity; 340,000 tested, 1.3% active; Pol beta primer extension/strand displacement, fluorescence kinetic; Potency, µM (doses to about 114 µM), hits mostly inhibitors; AID 485314
#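 Values derive from four-parameter Hill fits of normalized kinetic data: reads at 0 and 10 min following addition of 50 nM substrate to 10 nM Pol beta preincubated 15 min with compound.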
# FEN1 inh-1 = human FEN1 inhibition | Recombinant FEN1 flap cleavage, fluorescence, 15 min | P39748 | Potency, µM (titrated, usually from 114 µM), usual class: inhibitors | AID 588795 | 390,000 tested, 0.35% active; note: nearly all actives have a fitted effect of over 65% in size
#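 Enzyme 10 nM, 15 min RT preincubation with compound; start with substrate 50 nM final; reads at 0 and 15 min; qHTS titration, four-parameter Hill fit.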
# FEN1 inh-2 = FEN1 inhibition, cherry-pick retest; FEN1 flap cleavage, TAMRA/BHQ2 fluorogenic DNA substrate; shares compounds with FEN1 inh-1; 880 tested, 79% active; Potency, µM, usual class: inhibitors; AID 720498; note: nearly all actives have a fitted effect of over 60% in size
# Numbers stand for hits; 0 = inactive; ? = inconclusive; - = not tested or not shown; [ ] = another dose, or the depositor's remark. Calls come from the whole dose curve; as a rule, active = well fitted curve in the direction sought with a large enough effect; inconclusive = small, poorly fitted or top-dose-only effect, or another doubt; inactive = no such curve, though single readings can be large; an effect the other way counts as inactive or inconclusive.
SMILES,WRN inhibitor,POLK inh,POLI inh,Pol eta inh,Pol beta inh,FEN1 inh-1,FEN1 inh-2
O=C(CSc1oc(-c2ccc(F)cc2)nc1S(=O)(=O)c1ccc(Cl)cc1)c1ccccc1,-,?,0,0,0,0,-
CN1CCC[C@H]1CCNc1ccc2c(=O)c3ccccc3n(C)c2c1,?,?,28µM,?,-,56µM,43
CC(C)(C)/C(O)=C/c1nc2ccccc2oc1=O,0[11.6 µM],0,0,0,0,20µM,30.1
CC(=O)Nc1sc2c(c1-c1nc3ccccc3s1)CCOC2,-,-,-,-,-,-,?
COc1cc(-c2ccc3ncnc(NCc4ccc(C)o4)c3c2)cc(OC)c1OC,-,-,-,-,-,-,?
CC1=C(C)C(=O)C(N2CCOCC2)=CC1=O,0,0,0,0,0,0,-
CCOc1cc(/C=C2\C(=O)N(CCC#N)N=C2C)ccc1OCC(N)=O,0,0,?,0,0,0,?
CCCCCCOc1ccc(CC(=O)O)cc1,-,0,0,-,-,0,-
CN(C)c1ccc(C=c2c3ccccc3n3c2c2c([n+]3C)CCCC2)cc1,22µM,0,0,?,-,22µM,30
CCN1CCN(c2cccc(Nc3nn4c(=O)c5ccccc5nc4s3)c2)CC1,-,-,-,-,-,-,?
CC1=C(c2ccc(C(C)C)cc2)S(=O)(=O)N=C1N1CCC(C(=O)NCc2ccco2)CC1,-,0,0,-,0,0,-
CC(C)CCNC(=O)Cn1c(SCc2cccc(F)c2)nc2ccncc21,-,0,0,-,-,0,-
CCN(CC)CCNc1ccc(CO)c2sc3ccccc3c(=O)c12,0,?,20µM,0,16µM,32µM,34
CCN(CC)c1ccc(/C=C/c2cccc[n+]2C)c(OC)c1,79µM,0,0,0,50µM,?,27
COc1ccccc1C1c2c(ncn(-c3ccccc3)c2=N)Oc2ccc3ccccc3c21 (stereo unspecified),-,-,-,-,-,-,11
Cc1nc(N2N=C(c3ccc(Cl)cc3)CC2c2ccco2)sc1C(=O)N(C)C (stereo unspecified),0,0,0,0,?,0,-
O=C(CCn1cnc2ccccc2c1=O)NCc1ccccc1Cl,-,0,0,0,0,0,-
Cc1ccccc1Nc1nc(N)nc(COC(=O)c2ccc([N+](=O)[O-])o2)n1,0[11.6 µM],0,?,89µM,-,?,21
Cc1ccc(C)c(N2CCN(C(c3ccccc3)c3nnc(-c4ccccc4F)o3)CC2)c1 (stereo unspecified),-,0,0,0,0,0,-
O=C(N/N=C/C=C/c1ccco1)c1cnccn1,0,0,?,?,0,0,-
CCOc1ccc(S(=O)(=O)N2CCC(N3CCN(Cc4ccc(C)cc4)C(=O)C3=O)CC2)cc1,-,0,0,0,0,0,-
CCN(CC)CCn1c2ccccc2c2cnc(N)c(C#N)c21,0,?,?,?,14µM,?,21
CCOC(=O)C1CCCN(C(=O)CCS(=O)(=O)c2cc3c(cc2Cl)NC(=O)CO3)C1 (stereo unspecified),-,0,0,0,0,0,-
CCN1CCCC1CNC(=O)c1cc2c(-c3ccc(Cl)cc3)nn(C)c2s1 (stereo unspecified),0,0,?,0,35µM,50µM,43
S=c1[nH]nc(-c2cc(-c3ccccc3)n[nH]2)n1/N=C/c1c(Cl)cccc1Cl,?,?,20µM,79µM,14µM,?,?
SMILES,WRN inhibitor,POLK inh,POLI inh,Pol eta inh,Pol beta inh,FEN1 inh-1,FEN1 inh-2
CCC(=O)Oc1ccc2c(c1)O/C(=C\c1ccco1)C2=O,0,?,?,?,?,0,-
Cc1cc(C)c2c(N)c3ccccc3nc2n1,0,0,14µM,0,25µM,45µM,38
Cc1cc(C)nc(NC(=O)CSc2nn(-c3ccccc3)c(=S)s2)n1,?,0,?,0,40µM,?,?
Cc1nc2nc(-c3ccc(Cl)cc3Cl)nn2c(C)c1CCC(=O)Nc1ccc(F)cc1,-,0,0,0,0,0,-
CCOC(=O)c1cccc(-n2cccc2/C=C2\NC(=O)N(CC(=O)O)C2=O)c1,-,0,0,0,-,0,-
CCc1ccc2nc3nc(C)cc(C)c3c(N)c2c1,0,0,?,0,?,?,?
CCOc1ccc(NS(=O)(=O)c2ccc3[nH]cc(C(=O)N(C)Cc4ccccc4)c(=O)c3c2)cc1,-,0,?,0,0,0,-
CN(C)CCNc1ccc2nnn3c4ccc(O)cc4c(=O)c1c23,0[11.6 µM],0,?,?,-,13µM,8.5
C/C(=N\NC(=O)c1ccc(OC2OCCOC2Oc2ccc(C(=O)N/N=C(\C)c3ccncc3)cc2)cc1)c1ccncc1 (stereo unspecified),0,0,?,?,?,0,67.5
Cc1cc(/C=C2\Sc3ccccc3N2C)cc(C)[n+]1CC1CCCO1 (stereo unspecified),?,?,0,0,?,50.1µM,33.8
COc1ccc(NC(=O)CCCn2nc(C)c3c(C)n(-c4ccccc4)nc3c2=O)cc1OC,0,0,0,0,0,0,-
CC1Sc2ccc(S(=O)(=O)N3CCC(C(=O)Nc4ccc(Cl)cc4)CC3)cc2NC1=O (stereo unspecified),79µM,?,?,?,?,?,48
COc1ccc(OCc2nn3c(-c4ccco4)nnc3s2)cc1,0,0,0,?,?,0,-
Nc1ccc2nc(-c3ccc(N)c(Cl)c3)[nH]c2c1,?,?,?,?,?,50µM,21
O=C(CSc1ncnc2c1oc1ccccc12)Nc1nccs1,0,0,0,0,0,0,-
COc1cccc(C2C(C(=O)Nc3cccnc3)=C(C)Nc3nc(SCc4ccccc4)nn32)c1 (stereo unspecified),-,0,0,0,0,0,-
NC(=O)[C@@H]1CCCN1C(=O)C(Cc1cnc[nH]1)NC(=O)C1CCC(=O)N1 (stereo partly specified),-,0,-,-,-,-,-
CC1=C(C(=O)OCc2ccc3nsnc3c2)N2C(=O)[C@@H](NC(=O)OCc3ccc4nsnc4c3)[C@H]2SC1,-,0,?,-,-,0,-
O=C(O)CC/C(=C\c1ccccc1[N+](=O)[O-])c1nc2ccccc2s1,0,0,0,0,0,0,-
Nc1c(C(=O)Nc2ccc(C(=O)O)cc2)sc2nc3c(cc12)CCCC3,-,0,0,?,0,0,-
CC(=O)OCCBr,-,0,-,-,-,-,-
COc1cccc(-c2nc(NCCN3CCOCC3)c3ccccc3n2)c1O,0,0,?,?,?,40µM,?
O=C(Sc1cccc2cccnc12)c1ccc(F)cc1,-,-,-,-,0,-,-
CC1=NN(c2ccc(C(=O)O)cc2)C(=O)CC1,0,0,0,0,?,0,-
COc1ccc2c(=O)n3nc(Nc4cccc(N5CCN(C)CC5)c4)sc3nc2c1,-,-,-,-,-,-,?
Cc1c2cnccc2c(C)c2c1oc1ccccc12,0[11.6 µM],0,0,?,-,35µM,38

# Compound activity from PubChem.
